# CBFb RUNX1 block: qHTS Assay for Compounds Blocking the Interaction Between CBF-beta and RUNX1 for the Treatment of Acute Myeloid Leukemia. Runt-related transcription factor 1 (Homo sapiens) + Core-binding factor subunit beta …. AlphaScreen CBFb-His/RUNX1-biotin binding, biochemical. Potency, µM (titrated, usually from 59.8 µM), for inactives: at the highest dose activity, negative = inhibition, usual class: inhibitors. 230,000 tested, under 10 active. AID 1477, 2009; also: % of control where 0% means no effect
# Target sequence (Q01196 whole entry, looked up): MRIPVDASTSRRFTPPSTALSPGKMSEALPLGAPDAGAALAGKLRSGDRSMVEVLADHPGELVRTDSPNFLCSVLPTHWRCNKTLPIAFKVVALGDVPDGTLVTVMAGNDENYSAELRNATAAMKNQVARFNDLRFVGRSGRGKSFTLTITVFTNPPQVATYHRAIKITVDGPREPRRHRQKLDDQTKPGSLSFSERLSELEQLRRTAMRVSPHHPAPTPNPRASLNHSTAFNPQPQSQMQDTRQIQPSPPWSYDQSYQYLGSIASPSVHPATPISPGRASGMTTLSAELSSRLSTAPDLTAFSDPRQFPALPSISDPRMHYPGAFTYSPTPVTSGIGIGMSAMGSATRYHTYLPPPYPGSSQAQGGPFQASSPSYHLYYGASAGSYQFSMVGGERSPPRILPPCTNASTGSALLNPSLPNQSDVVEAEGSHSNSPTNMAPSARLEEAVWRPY
# Target sequence (Q13951 whole entry, looked up): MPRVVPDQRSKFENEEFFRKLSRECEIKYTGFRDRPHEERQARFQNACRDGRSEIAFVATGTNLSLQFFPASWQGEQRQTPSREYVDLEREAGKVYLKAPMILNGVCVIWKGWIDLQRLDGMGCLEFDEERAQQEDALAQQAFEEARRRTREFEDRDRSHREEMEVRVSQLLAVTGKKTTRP
#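 Bead-based AlphaScreen assay; binding partners His-tagged CBF-beta and biotinylated RUNX1 at 30 nM each. Compound exposure 15 min after a 20-min protein preincubation; bead step 90 min; all steps at room temperature.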
# hERG WT inh: qHTS for Inhibitors of KCHN2 3.1: Wildtype qHTS; U2OS, BacMam KCNH2, thallium flux FluxOr; hits give low values; activity change, % at 1.84 µM; 0.37% of 340,000 active;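 active = maximum activity change below -70%; inconclusive = maximum activity change between -70% and -50%; inactive = maximum activity change above -50%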; also: % is scaled to controls: 0 for no effect and ±100 for the full control effect
#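 U2OS cells transduced with wild-type KCNH2 virus are loaded with FluxOr dye for 45 min, and thallium flux is measured in kinetic reads before and after stimulation buffer. Rate constants are normalized to DMSO controls.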
# VDR inhibitor: Inhibitors of the vitamin D receptor (VDR): qHTS | Vitamin D3 receptor (Homo sapiens), P11473 | AID 504847, 2011 | VDR-SRC2-3 peptide fluorescence polarization, 2 h | 0.93% of 400,000 active | Potency, µM, for the others: max response, negative = inhibition, hits mostly inhibitors; also: potency is read from the fitted curve at half-maximal effect; % is scaled to controls: 0 for no effect and ±100 for the full control effect
#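 Signal is fluorescence polarization, reporting how far test compounds block the interaction of VDR with the SRC2-3 coregulator peptide after a 2 h room-temperature incubation.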
# MBNL1 CUG block: qHTS Assay for Inhibitors of MBNL1-poly(CUG) RNA binding; Muscleblind-like protein 1 (Homo sapiens), Q9NR56; TR-FRET MBNL1-His/biotin-(CUG)12 binding, 665/545 ratio; Potency, µM (highest dose often 57.5 µM), for inactives: at the top dose activity change, negative = inhibition, hits mostly inhibitors; 0.036% of 280,000 active; AID 2675, 2010; active = well fitted inhibition curve with a large enough effect in the signal ratio, with a control signal flat, not every such curve was filed as active; inconclusive = small, poorly fitted or top-dose-only effect, or effect the other way, or a change in a side signal; inactive = no such curve, though single readings can be large or run the other way; the % refers to the signal ratio; also: potency is read from the fitted curve at half-maximal effect; % is scaled to controls: 0 for no effect and ±100 for the full control effect
#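 TR-FRET between His-tagged MBNL1 and biotin-(CUG)12 RNA, detected with Tb anti-His antibody (0.055 ng/ul) and streptavidin-XL665 (5 nM), 60 min at room temperature. Compounds titrated 92 nM to 58 uM; 665/545 nm ratio normalized to buffer and complex controls.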
# PLK1 PBD block: qHTS for Inhibitors of PLK1-PDB (polo-like kinase 1 - polo-box domain): Primary Screen; Plk1 PBD binding of FITC phosphopeptide, fluorescence polarization; 2.8% of 360,000 active; Serine/threonine-protein kinase PLK1 (Homo sapiens), P53350; Potency, µM, for the others: max response, negative = inhibition, actives largely listed as inhibitors; AID 720504, 2013; also: potency is read from the fitted curve at half-maximal effect; series mostly up to about 57 µM; % is scaled to controls: 0 for no effect and ±100 for the full control effect; nearly all actives have a fitted effect of over 65% in size
# KCNH2 3.1 inh: qHTS for Inhibitors of KCHN2 3.1: Mutant qHTS; Potassium voltage-gated channel subfamily H member 2, brain isoform KCNH2 3.1 (human); activity change, % (tested at about 1.8 µM); AID 720553, 2013; 0.95% of 340,000 active; U2OS KCNH2 3.1, thallium flux FluxOr; hits give low values;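 active = maximum activity change below -70%; inconclusive = maximum activity change from -70% to -50%; inactive = maximum activity change above -50%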;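 also: thallium influx rate constant from kinetic fluorescence after stimulation buffer; % is scaled to controls: 0 for no effect and ±100 for the full control effect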
#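 We transduce U2OS cells with the mutant 3.1 virus, culture them overnight, load FluxOr with Red40 quencher for 45 min, then add stimulation buffer and read kinetically for 2 min to derive a normalized rate constant.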
# Starred values were filed as active, the others as inactive; i = inactive; ? = inconclusive; nt = not tested or not shown. This is a sample that favours compounds with a hit; in the whole collection about 3.8% have one here. Unless noted, calls follow the shape of the dose curve; as a rule, active = well fitted curve in the direction sought with a large enough effect; inconclusive = small, poorly fitted or top-dose-only effect, or another doubt; inactive = no such curve, though single readings can be large; an effect the other way counts as inactive or inconclusive.
SMILES,CBFb RUNX1 block,hERG WT inh,VDR inhibitor,MBNL1 CUG block,PLK1 PBD block,KCNH2 3.1 inh
CCc1ccc(S(=O)(=O)c2cnc3ccc(OC)cc3c2N2CCCC(C)C2)cc1 (stereo unspecified),nt,nt,-15%,nt,nt,nt
COc1ccc(C(=O)OCC(=O)NC(C)CCc2ccccc2)cc1OC (stereo unspecified),nt,-77*,5%,2%,-1%,80
O=C(/C=C/c1ccc(Cl)cc1)NC(=S)Nc1ccc(C(=O)O)cc1,nt,-22,-19%,-12%,30µM*,-1
CCOC(=O)c1sc(NC(C)=O)nc1C,3%,-20,-25%,0%,27µM*,1
O=C(/C(=C/c1ccccc1)n1cncn1)c1ccc(Cl)cc1Cl,-4%,1,20µM*,nt,19µM*,2
CCOc1ccccc1NC(=O)CSC1=Nc2ccccc2C2=NC(CC(=O)NCc3ccc4c(c3)OCO4)C(=O)N12 (stereo unspecified),nt,nt,-7%,nt,nt,nt
Cc1cc(C)cc(NC(=O)c2cc(C)nc3c2c(C)nn3-c2ccccc2)c1,nt,nt,-1%,nt,nt,nt
CC1=C(/C=C/C(C)=C\C=C\C(C)=C\C=C\C=C(C)\C=C\C=C(C)\C=C\C2=C(C)C[C@@H](O)CC2(C)C)C(C)(C)C[C@H](O)C1,nt,nt,40µM*,nt,nt,nt
O=C(Cc1cc(=O)oc2cc(O)ccc12)NC(Cc1ccc(Cl)cc1)C(=O)O (stereo unspecified),nt,0,?,19%,30µM*,8
CN(Cc1ccccc1)Cc1c(O)ccc2ccccc12,nt,2,?,9%,?,13
Cc1onc(-c2ccccc2)c1C(=O)n1nnc2ccccc21,13%,-5,-22%,-10%,?,-2
O=C(Cc1ccc(Cl)cc1)NN1C(=O)c2ccccc2C1=O,3%,5,-17%,5%,27µM*,5
CCOC(=O)C1=C(Cc2ccc(C)cc2)C(=O)c2ccccc2C1=O,-8%,nt,nt,?,nt,nt
O=C(Nc1ccc(N2CCCC2)cc1)c1cccc(-c2cc3ccccc3oc2=O)c1,-3%,17,?,0%,2.7µM*,-2
COc1ccc(S(=O)(=O)NC(=O)C2(C)CCN2C(=O)Cc2ccc(-c3ccccc3)cc2)cc1 (stereo unspecified),nt,nt,nt,nt,-2%,nt
COc1ccccc1CNCC(=O)NCc1ccc(C)cc1,-8%,-2,-7%,-4%,-21%,-71*
Cn1c(SCC(=O)N2CCOCC2)nnc1-c1ccco1,nt,-4,-2%,3%,-28%,-4
Cc1oc2c(C)c3oc(=O)c(CCC(=O)O)c(C)c3cc2c1-c1ccccc1,nt,nt,?,20%,27µM*,13
O=C(O)c1ccc2c(c1)C(=O)N(NC(=O)c1ccccc1)C2=O,5%,-230*,-8%,?,-7%,-8
COc1ccc(-n2c3c(c(=O)[nH]c2=O)C(NS(=O)(=O)c2ccc(Cl)cc2)(C(F)(F)F)C(=O)N3)cc1 (stereo unspecified),12%,-98*,13%,3%,-2%,12
COc1ccc(Cl)cc1NC(=O)CN(C)C(=O)CN1C(=O)NC(C)(c2ccc3ccccc3c2)C1=O (stereo unspecified),nt,-7,-3%,nt,-10%,-89*
COc1ccc(N(CC(O)Cn2c(C)nc3ccccc32)S(=O)(=O)c2ccccc2)cc1 (stereo unspecified),-7%,18,-10%,nt,1%,-42
CSc1ccc(CN2CCC(CO)(CCOc3ccccc3)CC2)cc1,nt,-110*,-2%,1%,0%,-100*
Cc1cc([N+](=O)[O-])nn1CCCC(=O)Nc1sc2c(c1C(N)=O)CCCC2,-4%,14,32µM*,-19%,4.7µM*,-11
CCOc1ccc(NC(=O)Cn2cc(C(=O)c3ccccc3)c(=O)c3cc4c(cc32)OCCO4)cc1,nt,nt,-3%,nt,nt,nt
SMILES,CBFb RUNX1 block,hERG WT inh,VDR inhibitor,MBNL1 CUG block,PLK1 PBD block,KCNH2 3.1 inh
CCCCOc1ccc(/C=N/NC(=O)c2nnn(-c3nonc3N)c2CN2CCCCCC2)cc1,nt,-1,-9%,nt,-28%,-81*
Cc1ncc(CO)c(/C=N/Nc2ccc(C(F)(F)F)cn2)c1O,nt,3,?,19%,27µM*,22
CCCNC(=O)c1nnsc1S(=O)(=O)c1ccc(Cl)cc1,1%,0,?,-8%,?,?
Cc1ccc(Cl)cc1N1CCN(C(=O)Cn2c(-c3cccs3)cc3cc(F)ccc32)CC1,nt,nt,18%,nt,nt,nt
COc1ccc(Br)cc1S(=O)(=O)N1CCCC1,-2%,-2,-9%,8%,3µM*,23
CC(C)c1ccc(CN2CCC(n3nccc3NC(=O)C3CCCC3)CC2)cc1,nt,7,nt,nt,-1%,-72*
N#Cc1cnc(Sc2ccccc2)nc1,16%,1,?,nt,30µM*,-8
CSc1nnc(C(C)(C)C)c(=O)n1/N=C/c1ccccc1O,2%,9,?,-5%,24µM*,5
C(/C=C/c1ccccn1)=C\c1ccccc1,nt,-5,-5%,nt,-2%,-81*
Cc1ccc(NC2Sc3ccccc3NC2=O)cc1 (stereo unspecified),-4%,-8,11µM*,-4%,9.5µM*,5
O=c1c(-c2ccccc2)c[nH]n1-c1cccc([N+](=O)[O-])c1,-18%,-5,16%,?,-10%,6
CCOC(=O)c1c(C)[nH]c(C(=O)CSc2nnc(-c3cccs3)n2Cc2ccccc2)c1C,-3%,1,-2%,-10%,2%,-18
CCCCCC1(C(=O)OCC)CC(CSC(=N)N)OC1=O (stereo unspecified),6%,6,-20%,-7%,30µM*,-17
COc1ccc(NC(=O)NCCCCc2ccccc2)cc1,nt,-3,14%,-12%,2%,10
Cn1nc(-c2ccc(F)cc2)nc2c(=O)n(C)c(=O)nc1-2,nt,nt,-4%,nt,nt,nt
CSc1nc2c(c(=O)[nH]c(=O)n2C)n1Cc1ccccc1Cl,nt,-9,-14%,-2%,-14%,16
O=[N+]([O-])c1ccc(C(O)CN2CCN(C/C=C/c3ccccc3)CC2)cc1 (stereo unspecified),nt,-94*,-3%,10%,-2%,-113*
COc1ccc(/C=C/C(=O)NCCCN2CCCC2)cc1,nt,20,-2%,22%,1%,-4
C=C1C[C@H](OC(=O)C(C)(O)CCl)C2C(=C)C(=O)O[C@@H]2C2C1C[C@H](O)[C@]2(O)CCl (stereo partly specified),-4%,nt,?,nt,nt,nt

# Screening results (PubChem BioAssay)
